Bioassay records from PubChem.
Sampled rows, rich in hits. Any-hit rate of the full collection: about 3.3%.
VACV Venus inh: vaccinia inhibition (Venus reporter) | Vaccinia virus Venus reporter expression, fluorescence | Potency, µM (doses to about 36.5 µM), for the others: at the highest dose activity change, negative = inhibition, usual class: inhibitors | 330,000 tested, 0.46% active | AID 720580; calls by dose curve; tested in A549 cells; note: nearly all actives have a fitted effect of over 30% in size
VACV mCherry inh: inhibitors of vaccinia virus infection (mCherry reporter signal). Potency, µM (highest dose often 36.5 µM), inactives show at the top dose activity change, negative = inhibition, usual class: inhibitors. 310,000 tested, 0.63% active. Vaccinia virus mCherry reporter infection, fluorescence. AID 720579; calls by dose curve; tested in A549 cells; note: nearly all actives have a fitted effect of over 35% in size
HCV inh: HCV inhibition | Huh7.5.1 HCVcc-Cre infection, luciferase reporter, 44 h | Potency, µM (doses to about 41.8 µM), without a hit: top-dose activity change, negative = inhibition, hits mostly inhibitors | 340,000 tested, 3.4% active; active = well fitted inhibition curve with a large enough effect; inconclusive = small, poorly fitted or top-dose-only effect, or another doubt; inactive = no such curve, though single readings can be large or run the other way
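Antiviral activity was scored by luciferase reporter output from cells infected with HCVcc-Cre (~0.5 moi) in presence of compound, 44 h infection period, cells seeded 1,000/well 4 h prior.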
Numbers without * were called inactive. % is set by controls: 0 for no effect and ±100 for the full control effect; potency is the fitted concentration of half-maximal effect.

For COc1cc(NC(=O)CCCSc2nc(-c3ccco3)cc(C(F)(F)F)n2)cc(OC)c1OC the results were VACV Venus inh inconclusive, VACV mCherry inh -28% and HCV inh inconclusive.
Cc1cc(OCC(=O)NNC(=O)c2cccs2)ccc1Br was read as VACV Venus inh 17%, VACV mCherry inh -25% and HCV inh 4%.
For O=C(c1ccc(Cl)c(S(=O)(=O)N2CCCCCC2)c1)N1CCCCC1 the results were HCV inh -12%.
For COCC(C)n1c(C)cc(C(=O)COc2ccc(S(=O)(=O)N3CCOCC3)cc2Cl)c1C (stereo not drawn) the results were VACV Venus inh -13%, VACV mCherry inh -16% and HCV inh 14µM*.
`CCOC(=O)c1c(NC(=O)c2cc(=O)c3cc(C)ccc3o2)sc2c1CCCC2` gave VACV Venus inh 10% and VACV mCherry inh -10%.
Screening COc1ccc(CNC(=O)Cn2nc3c(cc2=O)CCCC3)cc1 returned VACV Venus inh 0% and VACV mCherry inh -11%.
For COc1ccccc1CCNC(=O)C(=O)NCC1OCCCN1S(=O)(=O)c1cc(C)ccc1C (stereo not drawn) the results were VACV Venus inh -18%, VACV mCherry inh -9% and HCV inh inconclusive.
CC1(C(=O)NCc2cccc(C(F)(F)F)c2)CCN1C1Cc2ccccc2C1 (stereo not drawn) was read as VACV Venus inh -10% and VACV mCherry inh inactive.
`COc1ccc(NC(=O)N2CCN(c3ccc([N+](=O)[O-])cc3)CC2)cc1OC` gave VACV Venus inh -8%, VACV mCherry inh inactive and HCV inh 10µM*.
Screening CCOc1ccccc1N1CCN(C(=O)c2ccc(Cl)c(S(=O)(=O)N3CCCCC3)c2)CC1 returned VACV Venus inh -22%, VACV mCherry inh -18% and HCV inh 10µM*.
`Cc1cc(=O)n2[nH]c(NCc3ccc(F)cc3)nc2n1` gave VACV Venus inh -16% and VACV mCherry inh -11%.
For COc1cccc(Cn2c(NCc3cccnc3)nc3c2c(=O)n(C)c(=O)n3C)c1 the results were VACV Venus inh inconclusive, VACV mCherry inh 4.5µM* and HCV inh 5%.
For CCc1ccc(/C(C)=N/NC(=O)c2ccccn2)cc1 the results were HCV inh -2%.
Screening COc1c(N2CCN[C@H](C)C2)c(F)cc2c(=O)c(C(=O)O)cn(C3CC3)c12 returned VACV Venus inh -7%, VACV mCherry inh -6% and HCV inh 14%.
For Oc1ccc2ccccc2c1C=NNc1ccccn1 the results were VACV Venus inh inconclusive, VACV mCherry inh inconclusive and HCV inh 3.2µM*.
For CCC(Cc1ccccc1)NC(=O)C1CCN(S(=O)(=O)c2ccc3c(c2)CC(C)N3C(C)=O)CC1 (stereo not drawn) the results were VACV Venus inh -4%, VACV mCherry inh inactive and HCV inh -27%.
For c1ccc(-c2nnnc3ccccc23)cc1 the results were VACV Venus inh -14%, VACV mCherry inh -3% and HCV inh 37%.
For Cc1c(C(=O)NCc2ccc(F)cc2)sc2nc(-c3ccccc3)cn12 the results were VACV Venus inh -19% and VACV mCherry inh -21%.
For CN(C)S(=O)(=O)c1ccc(C(=O)NCC(=O)N/N=C/c2ccccc2Cl)cc1 the results were VACV Venus inh -10%, VACV mCherry inh -11% and HCV inh inconclusive.
COc1ccc(NC(=O)CCOc2ccc(C)cc2)cc1S(=O)(=O)N1CCOCC1 was read as VACV Venus inh -6%, VACV mCherry inh inactive and HCV inh -29%.
For COc1ccc2c(c1)c(=O)oc1c(C)c(OC(C)C(=O)N[C@@H](Cc3c[nH]c4ccc(O)cc34)C(=O)O)ccc12 (stereo partly drawn) the results were VACV Venus inh 5%, VACV mCherry inh -8% and HCV inh -4%.
`Cc1ccn2c(C=O)c(-c3ccc(F)cc3)c(C=O)c2c1` gave HCV inh 11µM*.
COc1ccc(CCNC(=O)COC(=O)Cn2cnc3ccccc32)cc1OC was read as VACV Venus inh -11%, VACV mCherry inh inactive and HCV inh 5%.
Cc1ccccc1C(=O)Nc1ccc2oc(-c3ccc(Cl)c(Cl)c3)nc2c1 was read as VACV Venus inh -26% and VACV mCherry inh -21%.
`CCC(=O)Nc1cc2[nH]c(=O)cc(C)c2cc1C` gave HCV inh 10%.
For COC1CCCN(Cc2cn(C)nc2-c2ccc(Oc3ccccc3)cc2)C1 (stereo not drawn) the results were VACV Venus inh -20%, VACV mCherry inh inconclusive and HCV inh -4%.
For O=C(Nc1cc(F)ccc1F)N1CCN(c2ccnc3cc(Cl)ccc23)CC1 the results were HCV inh 11µM*.
`COc1cc2c(cc1NC(=O)c1ccc3c(c1)OCO3)oc1ccccc12` gave VACV Venus inh 5%, VACV mCherry inh -9% and HCV inh 14µM*.
